T cruzi growth-1: inhibitors of T. cruzi proliferation. T. cruzi beta-gal in NIH3T3, GalScreen luminescence, 90 h. inhibition, % at 8.34 µM. 77,000 tested, 5.9% active. AID 624255;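 active = mean inhibition above about 93%, with at least 55% of replicates each passing it, limit read from the data, passing the limit was not always enough; inconclusive = only one of those two conditions holds; inactive = neither condition holds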
Pf Dd2 growth: P. falciparum Dd2 growth inhibition. SYBR Green, 72 h; stronger effect = lower value. activity change, % at 10 µM. AID 1159554. 94,000 tested, 2.3% active; in the data active = activity change below about -80%; inconclusive = no clear call, values can overlap the other calls
C diff growth: C. difficile growth inhibition. growth activity, negative = inhibition, % at 16 µg/mL (by protocol). 86,000 tested, 0.25% active. Clostridium difficile clinical isolate growth, OD600, 24 h; stronger effect = lower value;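 active = mean growth activity at or below -80% and every replicate also at or below -80%; inconclusive = mean at or below -80% but some replicate above -80%; inactive = mean growth activity above -80%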
T cruzi growth-2: Trypanosoma cruzi proliferation inhibition; shares compounds with T cruzi growth-1; T. cruzi beta-gal in NIH3T3, GalScreen luminescence, 90 h; inhibition, % at 8.35 µM; 5,600 tested, 72% active; AID 651739;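 active = mean replicate inhibition above about 95% and at least 55% of replicates individually reaching it, limit read from the data; inconclusive = only one of the two criteria is met; inactive = neither criterion is met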
T cruzi growth-3: Trypanosoma cruzi proliferation inhibition. shares compounds with T cruzi growth-1. T. cruzi beta-gal in NIH3T3, GalScreen luminescence, 90 h. inhibition, % at 2.09 µM. 5,600 tested, 21% active. AID 651740;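 active = mean inhibition above about 95%, with at least 55% of replicates also reaching it, limit read from the data; inconclusive = meets just one of the two conditions; inactive = meets neither condition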
3T3 cytotox: kills mouse NIH/3T3 fibroblasts | shares compounds with T cruzi growth-1 | NIH/3T3 viability, CellTiter-Glo ATP luminescence, 90 h | cytotoxicity (signal decrease), % at 8.35 µM | 5,600 tested, 14% active | AID 651742;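 active = mean signal decrease across replicates above about 35% based on untreated-well scatter, with enough replicates individually passing, limit read from the data; inconclusive = no rule stated though some were filed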
3T3 cytotox 2: kills mouse NIH/3T3 fibroblasts; NIH/3T3 viability, CellTiter-Glo ATP luminescence, 90 h; shares compounds with T cruzi growth-1; inhibition, % at 24.9 µM; 5,600 tested, 56% active;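 active = mean loss of cell viability signal at or above a set limit, and enough replicates individually reaching it; inconclusive = meets only the mean limit or only the replicate share; inactive = meets neither condition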
Hits are given with their value; 0 = inactive; ? = inconclusive; - = not tested or not shown; + = active, no number. Rows were chosen to be rich in hits. Some 6.7% of all compounds tested hit in one or more screens of this group.

SMILES	T cruzi growth-1	Pf Dd2 growth	C diff growth	T cruzi growth-2	T cruzi growth-3	3T3 cytotox	3T3 cytotox 2
O=C(O)[C@@H]1[C@@H](CO)[C@@H]2Cn3c(ccc(-c4cccnc4)c3=O)[C@H]1N2S(=O)(=O)c1ccccc1F	0	0	0	-	-	-	-
COC(=O)[C@@H]1[C@@H](CO)[C@@H]2Cn3c(ccc(-c4ccccc4)c3=O)[C@H]1N2S(=O)(=O)c1ccccc1C	0	0	0	-	-	-	-
COc1ccc(OC(=O)N(C)C[C@@H]2OCc3ccccc3-c3c(n(C)c4ccccc34)C(=O)N([C@H](C)CO)C[C@H]2C)cc1	-	0	0	-	-	-	-
COC(=O)[C@@H]1[C@@H](CO)[C@@H]2Cn3c(ccc(C4=CCCCC4)c3=O)[C@H]1N2C(=O)CC1CC1	0	0	0	-	-	-	-
COC(=O)[C@@H]1[C@@H](CO)[C@@H]2Cn3c(ccc(C4=CCCC4)c3=O)[C@H]1N2Cc1ccccn1	0	-	0	-	-	-	-
O=C(Cc1cccnc1)N1CCCCN2[C@H](C1)[C@@H](c1ccc(/C=C/c3ccccc3)cc1)[C@@H]2CO	102.6	0	0	104.6	99.8	48.1	105.0
CCCN1[C@@H]2Cn3c(ccc(-c4cccc(C(=O)N(C)C)c4)c3=O)[C@H]1[C@@H](C(=O)OC)[C@@H]2CO	0	-	0	-	-	-	-
COC(=O)C[C@@H]1CC[C@H]2NC[C@H](O)COC[C@@H]2O1	0	0	0	-	-	-	-
COc1ccc(C(O)(c2cncnc2)C2CC2)cc1 (centres undefined)	-	-	0	-	-	-	-
COC(=O)[C@@H]1[C@@H](CO)[C@@H]2Cn3c(ccc(C4=CCCCC4)c3=O)[C@H]1N2CCc1ccccc1	0	0	0	-	-	-	-
O=C(Cc1cccnc1)N1CCCCN2[C@H](CO)[C@H](c3ccc(C#CC4(O)CCCC4)cc3)[C@@H]2C1	0	0	0	-	-	-	-
CC=Cc1ccc2n(c1=O)C[C@@H]1[C@@H](CO)[C@H](C(=O)O)[C@H]2N1S(=O)(=O)c1ccccc1F (mixture of isomers)	0	-	0	-	-	-	-
COC(=O)[C@H]1[C@H](CO)[C@H]2Cn3c(ccc(-c4ccccc4F)c3=O)[C@@H]1N2CC1CCCC1	+	-	0	0	0	0	45.3
CC(C)CC#Cc1ccc([C@H]2[C@H](CO)N3CCCCN(C(=O)Cc4ccccn4)C[C@@H]23)cc1	0	0	0	-	-	-	-
COC(=O)[C@H]1[C@H](CO)[C@H]2Cn3c(cccc3=O)[C@@H]1N2C(=O)C1CCC1	0	0	0	-	-	-	-
O=C(O)[C@@H]1[C@@H](CO)[C@@H]2Cn3c(ccc(C4=CCCCC4)c3=O)[C@H]1N2CCc1ccccc1	163.8	-	-	0	0	0	46.4
O=C(Cc1cccnc1)N1CCCCN2[C@H](CO)[C@@H](c3ccc(C#CC4CC4)cc3)[C@@H]2C1	0	0	0	-	-	-	-
O=C(Cc1cccnc1)N1CCCCN2[C@H](CO)[C@H](c3ccc(C#CC4CCCC4)cc3)[C@H]2C1	100.4	0	0	100.5	0	0	106.1
O=C(Cc1cccnc1)N1CCCCN2[C@H](CO)[C@@H](c3ccc(C#CC4CCCC4)cc3)[C@H]2C1	?	0	0	0	0	0	104.3
CCC(=O)N1[C@@H]2c3ccc(-c4cccc(F)c4)c(=O)n3C[C@H]1[C@H](CO)[C@H]2C(=O)OC	0	0	0	-	-	-	-
O=C(Cc1cccnc1)N1CCCCN2[C@@H](CO)[C@H](c3ccc(C#CC4CC4)cc3)[C@@H]2C1	108.5	0	0	99.5	0	0	0
O=C(O)[C@H]1[C@H](CO)[C@H]2Cn3c(ccc(-c4ccncc4)c3=O)[C@@H]1N2C(=O)C1CCCC1	-	0	0	-	-	-	-
O=C(Cc1ccccn1)N1CCCCN2[C@H](C1)[C@H](c1ccc(-c3ccc(F)cc3)cc1)[C@@H]2CO	0	0	0	-	-	-	-
CCCN1[C@@H]2c3ccc(-c4ccc(OC)cc4)c(=O)n3C[C@H]1[C@H](CO)[C@H]2C(=O)OC	0	0	0	-	-	-	-
C/C=C/c1ccc([C@H]2[C@H]3CN(C(=O)Cc4cccnc4)CCCCN3[C@H]2CO)cc1	0	0	0	-	-	-	-
SMILES	T cruzi growth-1	Pf Dd2 growth	C diff growth	T cruzi growth-2	T cruzi growth-3	3T3 cytotox	3T3 cytotox 2
CCN1[C@@H]2c3ccc(-c4cccc(OC)c4)c(=O)n3C[C@H]1[C@H](CO)[C@H]2C(=O)OC	0	0	0	-	-	-	-
COc1cccc(-c2ccc3n(c2=O)C[C@@H]2[C@@H](CO)[C@H](C(=O)O)[C@H]3N2Cc2ccccc2F)c1	0	-	-	-	-	-	-
O=C(Cc1cccnc1)N1CCCCN2[C@@H](CO)[C@H](c3ccc(C#CC4(O)CCCC4)cc3)[C@@H]2C1	0	0	0	-	-	-	-
O=C(Cc1cccnc1)N1CCCCN2[C@@H](CO)[C@@H](c3ccc(C#CC4CCCC4)cc3)[C@@H]2C1	104.7	0	0	?	0	0	102.5
COC(=O)[C@@H]1[C@@H](CO)[C@@H]2Cn3c(ccc(C4=CCCC4)c3=O)[C@H]1N2C(=O)CC1CC1	0	0	0	-	-	-	-
O=C(Cc1cccnc1)N1CCCCN2[C@H](C1)[C@@H](c1ccc(C#CC3CC3)cc1)[C@@H]2CO	0	0	0	-	-	-	-
O=C(Cc1ccccn1)N1CCCCN2[C@H](CO)[C@H](c3ccc(-c4ccccc4F)cc3)[C@@H]2C1	96.6	0	0	108.8	0	0	0
C/C=C/c1ccc([C@H]2[C@H](CO)N3CCCCN(C(=O)Cc4cccnc4)C[C@@H]23)cc1	0	0	0	-	-	-	-
O=C(Cc1cccnc1)N1CCCCN2[C@H](C1)[C@H](c1ccc(C#CC3CCCC3)cc1)[C@@H]2CO	103.7	0	0	0	0	0	96.7
Cc1ccccc1-c1ccc([C@@H]2[C@H](CO)N3CCCCN(C(=O)Cc4ccccn4)C[C@@H]23)cc1	?	0	0	0	0	0	64.8
O=C(O)[C@@H]1[C@@H](CO)[C@@H]2Cn3c(ccc(-c4ccccc4)c3=O)[C@H]1N2CC1CCCCC1	97.4	0	0	0	0	0	0
CCCN1[C@@H]2c3ccc(-c4cccc(OC)c4)c(=O)n3C[C@H]1[C@H](CO)[C@H]2C(=O)OC	-	0	0	-	-	-	-
O=C(Cc1cccnc1)N1CCCCN2[C@@H](CO)[C@@H](c3ccc(/C=C/c4ccccc4)cc3)[C@@H]2C1	107.7	0	0	96.7	0	0	105.9
C[C@@H]1CN([C@@H](C)CO)C(=O)CCCn2cc(nn2)CO[C@@H]1CN(C)C(=O)Oc1cccc2ccccc12	0	0	-	-	-	-	-
O=C(Cc1cccnc1)N1CCCCN2[C@@H](CO)[C@@H](c3ccc(C#CC4(O)CCCC4)cc3)[C@@H]2C1	0	0	0	-	-	-	-
O=C(Cc1ccccn1)N1CCCCN2[C@@H](CO)[C@H](c3ccc(-c4ccc(F)cc4)cc3)[C@@H]2C1	100.7	0	0	?	0	0	34.2
COC(=O)[C@@H]1[C@@H](CO)[C@@H]2Cn3c(ccc(-c4ccccc4)c3=O)[C@H]1N2CC1CCCCC1	0	0	0	-	-	-	-
COC(=O)[C@@H]1[C@@H](CO)[C@@H]2Cn3c(ccc(-c4ccccc4)c3=O)[C@H]1N2CC1CCCC1	-	0	0	-	-	-	-

From PubChem
